# Compounds with a hit are over-represented: about 1.5% of the library has one in this group of screens.
# NTR1 agonist = activates human neurotensin receptor 1; activation, % at 20 µM; P30989; actives 0.17% (n = 330,000); AID 493036; NTR1-U2OS beta-arrestin-GFP spot imaging, agonist mode;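 active means activation at or above 40% of the spot to cytoplasm intensity ratio, with at least 20 cells analyzed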;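 further: 0% = DMSO without peptide and 100% = 100 nM NTR1 peptide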
# ABHD5-PLIN5 inh = ABHD5-PLIN5 protein interaction inhibition; actives 0.78% (n = 360,000); Split G. princeps luciferase complementation, luminescence, 4 h; Q00G26+Q8WTS1; inhibition, % at 4 µM;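 active means inhibition above the mean inhibition across every tested compound plus 3 SD, cut at about 22% in these data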;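 further: 0% = DMSO only wells and the 100% control is not disclosed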
# B2AR ag = activates human beta-2 adrenergic receptor causing internalization; P07550; Am2.2-beta2AR cells, FAP receptor internalization, flow cytometry; response, % (test concentration not listed); actives 0.43% (n = 340,000); AID 504454;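 active means response above a set limit, near 3 SD of response in nonfluorescent compounds, cut at about 42% in these data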
# TLR4 MyD88 comp = TLR4-MyD88 interaction inhibition in cells. HeLa CL3-4 TLR4/MyD88 BLA complementation, FRET ratio. actives 0.18% (n = 200,000). inhibition, % at 8.4 µM; in the data active means inhibition above about 25%;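 further: 0% = vehicle and 100% = reference inhibitor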
# TLR9-MyD88 block = inhibitors of human TLR9-MyD88 binding; actives 0.21% (n = 340,000); CHO BLA complementation TLR9-MyD88, CCF4 FRET ratio; inhibition, % at 4.98 µM;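 active means inhibition above the mean over all tested compounds plus 3 SD, cut at about 21% in these data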;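 further: 0% = DMSO only wells and 100% = clavulanate BLA inhibitor control wells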
# NOD2 RIPK2 PPI = blocks binding of human NOD2 to RIPK2; O43353; CHO BLA complementation NOD2-RIPK2, CCF4 ratio; inhibition, % at 4.98 µM; actives 0.38% (n = 360,000); AID 624267; in the data active means inhibition above about 21%;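 further: 0% = vehicle only and 100% = reference blocker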
# ABHD5 PLIN5 conf = ABHD5-PLIN5 interaction inhibition, confirmed; shares compounds with ABHD5-PLIN5 inh; biochemical ABHD5-PLIN5 interaction, luminescence; inhibition, % at 4 µM; actives 67% (n = 2,200); in the data active means inhibition above about 23%;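 further: 0% = DMSO vehicle wells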
# HNF4 counter = counter-screen for ABHD5-PLIN5 inhibitors: HNF4 split-luciferase | shares compounds with ABHD5-PLIN5 inh | actives 77% (n = 2,200) | HNF4 dimerization, luminescence, biochemical | inhibition, % at 4 µM;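 active means mean inhibition across replicate wells exceeding the computed hit threshold, cut at about 13% in these data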;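 further: light from luciferase halves that rejoin when HNF4 fusion proteins dimerize; 0% = DMSO only wells and the 100% control is not given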
# Target sequence (P41235 whole entry, looked up, the tested form may be a part): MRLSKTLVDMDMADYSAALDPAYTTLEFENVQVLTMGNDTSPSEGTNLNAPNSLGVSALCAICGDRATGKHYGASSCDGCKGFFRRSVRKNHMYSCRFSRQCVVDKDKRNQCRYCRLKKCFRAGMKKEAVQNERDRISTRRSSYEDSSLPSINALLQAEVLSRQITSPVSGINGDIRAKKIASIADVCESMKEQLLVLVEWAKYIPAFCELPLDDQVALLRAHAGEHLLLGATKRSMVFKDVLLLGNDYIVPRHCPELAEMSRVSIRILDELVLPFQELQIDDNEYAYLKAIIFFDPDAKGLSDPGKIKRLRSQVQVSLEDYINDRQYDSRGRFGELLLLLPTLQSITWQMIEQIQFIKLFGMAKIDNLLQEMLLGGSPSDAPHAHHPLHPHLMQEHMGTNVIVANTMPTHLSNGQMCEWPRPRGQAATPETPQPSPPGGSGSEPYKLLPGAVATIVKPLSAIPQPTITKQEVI
# * = called active by the depositor; / = no result shown; ! = not active in a repeat.
SMILES,NTR1 agonist,ABHD5-PLIN5 inh,B2AR ag,TLR4 MyD88 comp,TLR9-MyD88 block,NOD2 RIPK2 PPI,ABHD5 PLIN5 conf,HNF4 counter
Cc1sc2nc(SCC(=O)NCc3ccco3)n(-c3ccccc3)c(=O)c2c1C,1,-1,-2,4,9,-14,/,/
CCc1nc2ccc(C(=O)NCCc3c[nH]c4ccccc34)cn2c1N(C=O)CCC(C)C,/,1,/,/,/,2,/,/
O=C(NCc1ccccc1)C(c1cccc2ccccc12)n1c(=O)c(-c2ccccc2)nc2ccccc21 (centres undefined),/,8,/,/,/,-14,/,/
CCCn1nc2cc(C(=O)N(CC)c3ccc(OC)cc3)ccc2c1OCC,2,71*,0,7,3,-4,3,0
CCc1nnc(NC(=S)Nc2ccccc2)s1,1,-6,0,-2,4,3,/,/
COc1ccc(NC(=O)c2cc(C3CCCCN3C(=O)CCc3ccccc3)on2)c(C)c1 (centres undefined),/,-4,/,/,/,-1,/,/
CC1=NN(c2ccccc2)C(=O)/C1=C/C=C/c1ccccc1,26,25*,32,4,-1,1,98*,90*
CSC(=Nc1ccccc1)N=C(SCc1ccccc1)N(C)C,/,81*,18,/,-16,4,96*,57*
COc1ccc(/C=N/Nc2nc(-c3cccc(S(=O)(=O)N4CCCC4)c3)cs2)cc1OC,0,2,7,-4,-9,-9,/,/
Oc1c(CN2CCCC(C(F)(F)F)C2)cc(Cl)c2ccccc12 (centres undefined),8,24*,14,/,4,11,9,12
CCC(c1nnnn1-c1ccc2c(c1)OCCO2)N1CCN(c2cccc(C)c2C)CC1 (centres undefined),/,-6,/,/,/,5,/,/
O=C(O)c1ccc(NC2=C/C(=N/S(=O)(=O)c3cccs3)c3ccccc3C2=O)cc1,/,-12,/,/,-7,1,/,/
COC(=O)c1ccc2nc(-c3ccco3)c(Cc3ccc(C)cc3)n2c1,/,39*,/,/,/,3,19,42*
COc1ccc(Cl)cc1-c1cc(C(=O)Nc2ccc(Br)cc2)[nH]n1,/,-5,/,/,/,-10,/,/
COc1cc(NC(=O)COC(=O)CCc2nc3ccccc3c(=O)[nH]2)cc(OC)c1,1,3,10,/,9,7,/,/
O=C1CCCC(=O)N1c1ccc(F)cc1,1,1,-6,/,-4,5,/,/
CN1CCN(C(=O)CN(C)S(=O)(=O)c2ccc(F)cc2)CC1,-1,-1,-1,/,-9,-4,/,/
O=C(O)/C=C/C(=O)Nc1ccc(Oc2ccccc2)cc1,1,5,3,/,-2,-8,/,/
Cc1ccc(C(=O)Nc2ccccc2C(=O)NCc2ccco2)cc1S(=O)(=O)N1CCCCC1,5,0,7,-6,3,-5,/,/
COc1ccc2c(C#CCCO)c(-c3ccc(S(C)(=O)=O)cc3)sc2c1,9,30*,30,/,-11,17,17,3
O=C(O)Cc1c[nH]c2ccc(O)cc12,3,38*,0,/,-8,2,7,39*
CCCCN1C(=O)/C(=C/C=C2\SCCN2C)SC1=S,-3,30*,-53,-1,-3,-5,25*,21*
COc1cccc(-c2cc3nc(NCCN4CCCC4)n(C)c(=O)c3s2)c1,/,10,/,/,/,-5,/,/
O=C(NCc1cccnc1)/C(=C/c1ccc(-c2cccc(Cl)c2)o1)S(=O)(=O)c1ccccc1,42*,48*,29,16,4,-26,40*,39*
Cc1ccccc1NC(=O)CCC(=O)N/N=C/c1cc([N+](=O)[O-])ccc1O,1,-3,10,-4,-5,0,/,/
SMILES,NTR1 agonist,ABHD5-PLIN5 inh,B2AR ag,TLR4 MyD88 comp,TLR9-MyD88 block,NOD2 RIPK2 PPI,ABHD5 PLIN5 conf,HNF4 counter
CCOc1ccc(NC(=O)CN(C)C(=O)C2CC(=O)N(Cc3ccco3)C2)cc1OCC (centres undefined),0,23*,1,/,1,-7,29*,24*
CCc1nc2c(OCc3cccc(OC)c3)cccn2c1N(C)C(=O)c1ccc(OC)cc1,/,0,/,/,/,3,/,/
CCN(CC)c1ncnc2c1ncn2[C@H]1CN(Cc2ccncc2)C[C@@H](CO)O1,/,4,/,/,/,-2,/,/
O=C1Cc2ccccc2Sc2c(OCCN3CCCCC3)cccc21,3,25*,-14,2,-1,10,4,12
O=C(C=C1SCCS1)/C=C/c1ccco1,3,31*,-6,14,4,2,44*,48*
O=C(NCCCN1CCOCC1)c1ccc(CSc2ccc(Cl)cc2)cc1,2,27*,29,-9,-3,-1,9,3
CCCNC(=O)Cn1sc2nc(C)cc(C)c2c1=O,1,45*,0,/,-6,9,30*,107*
CC(C)CNc1ncnc2c1ncn2[C@H]1CN(Cc2ccc3c(c2)OCO3)C[C@@H](CO)O1,/,4,/,/,/,3,/,/
Cc1ccc(S/C=C\C(=O)c2ccccc2)cc1,8,31*,25,0,-4,-12,48*,33*
O=C1C(Cl)=C(N2CCOCC2)C(=O)N1c1ccccc1Cl,2,30*,12,-11,6,1,59*,85*
OC(c1cccc(Cl)c1)c1nc(/C=C/c2ccccc2)cs1 (centres undefined),/,4,/,/,/,2,/,/
COC(=O)c1cccc(S(=O)(=O)N(Cc2ccco2)Cc2cc3cc(OC)ccc3[nH]c2=O)c1,5,42*,17,-8,1,1,56*,66*
CCC(C)CN1C(=O)CN(S(C)(=O)=O)CC1(C)C(=O)Nc1c(C)cccc1C (centres undefined),/,-8,/,/,/,-7,/,/
Cc1ccc(/C=C/C(=O)NCc2cccs2)o1,1,24*,6,5,3,-9,14,18*
CCOC(=O)C1CCCN(C(=O)c2ccc(SC(F)(F)F)cc2)CC1 (centres undefined),/,3,/,/,/,-13,/,/
CC(C)NC(=O)c1ccc2sc([C@@H]3O[C@H](CO)[C@H](O)[C@H](O)[C@H]3O)nc2c1,/,0,/,/,/,-7,/,/
C[C@@H]1CCCCO[C@@H](CN(C)CC2CC2)[C@@H](C)CN([C@H](C)CO)C(=O)c2cc(N(C)C)ccc2O1,/,0,/,/,-19,1,/,/
COc1ccc(S(=O)(=O)NC(=O)C2(C)CCN2C(=O)c2c(C)noc2C)cc1 (centres undefined),/,3,/,/,/,-12,/,/
CC(C)C(C(=O)NCc1ccccc1)N1CCN(C(=O)C2CCCO2)CC1 (centres undefined),/,-5,/,/,/,-5,/,/

# Source: PubChem BioAssay (several laboratories)
